This is a sample that favours compounds with a hit; in the whole collection about 7.3% have one here.
AmpC no deterg = qHTS Inhibitors of AmpC Beta-Lactamase (assay without detergent); P00811; AmpC nitrocefin hydrolysis, absorbance 480 nm, 0.0001% Triton; Potency, µM (titrated, usually from 57.1 µM), hits mostly inhibitors; hit rate 0.52% among 330,000; AID 485341, 2010; also: nearly all actives have a fitted effect of over 20% in size
Target sequence (P00811 whole entry, looked up): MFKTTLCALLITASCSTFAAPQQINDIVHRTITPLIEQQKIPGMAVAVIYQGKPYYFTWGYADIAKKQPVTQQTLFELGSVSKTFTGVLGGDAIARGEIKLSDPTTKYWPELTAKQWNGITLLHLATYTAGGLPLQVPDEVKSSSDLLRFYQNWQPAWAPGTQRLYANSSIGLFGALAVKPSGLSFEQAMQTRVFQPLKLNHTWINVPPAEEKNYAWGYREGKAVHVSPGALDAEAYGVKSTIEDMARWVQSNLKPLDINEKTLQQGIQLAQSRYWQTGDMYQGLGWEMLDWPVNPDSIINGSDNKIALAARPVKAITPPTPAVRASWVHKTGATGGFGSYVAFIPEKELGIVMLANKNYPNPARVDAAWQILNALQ
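AmpC (5.3 nM in the dispensed reagent) in 20 mM phosphate pH 7.0 with 0.01% (detergent screen) or 0.0001% Triton X-100 was preincubated with compounds for 15 min at room temperature. Nitrocefin was then added from an 800 uM solution, and hydrolysis was followed at 480 nm.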
FMDV antiviral = High Throughput Screening for Foot and Mouth Disease Virus Antivirals; hit rate 1.2% among 410,000; AID 1159524, 2015; Potency, µM (series often up to 57.9 µM), most hits filed as inhibitors; FMDV antiviral cell-based qHTS; calls by dose curve; tested in HEK293T cells; also: read-out not given here; nearly all actives have a fitted effect of over 45% in size
HCV inh = qHTS Assay for Inhibitors of Hepatitis C Virus (HCV). Potency, µM (top dose mostly 41.8 µM), usual class: inhibitors. Huh7.5.1 HCVcc-Cre infection, luciferase reporter, 44 h. hit rate 3.4% among 340,000
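Infectious HCVcc-Cre (~0.5 moi) was added to cells just after compound, with cells seeded 4 h earlier at 1,000 per well. Luciferase activity after 44 h culture reported infection; substrate was incubated 15 min at room temperature before reading.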
AmpC inh detg = qHTS Inhibitors of AmpC Beta-Lactamase (assay with detergent) | P00811 | AmpC hydrolysis of nitrocefin, absorbance 480 nm, 0.01% Triton | Potency, µM (top dose mostly 114 µM), usual class: inhibitors | hit rate 0.041% among 370,000 | AID 485294, 2010; also: nearly all actives have a fitted effect of over 25% in size
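20 mM phosphate pH 7.0 + 0.01% (detergent screen) or 0.0001% Triton X-100; 5.3 nM AmpC reagent; cpd preinc 15 min RT; nitrocefin (800 uM stock) to start; A480 q20 s × 4 min; Activity was normalised to no-enzyme and no-compound control wells.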
HCMV inh = qHTS Assay for inhibitors of the human cytomegalovirus (HCMV) | HFF cells, HCMV-luciferase reporter, 72 h; hits give low values | activity change, negative = inhibition, % at 57.5 µM | hit rate 4.5% among 410,000 | AID 1259415, 2018; in the data active = activity change below about -60%; inconclusive = no clear call, values can overlap the other calls; inactive = above about -39%
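Compounds were evaluated in HFFs infected with an HCMV luciferase reporter virus (MOI 1 PFU/cell). Luciferase in lysates collected 72 h post infection served as the replication measure.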
Numbers stand for hits; [ ] = dose if it differs, or a comment. Unless noted, calls follow the shape of the dose curve; as a rule, active = well fitted curve in the direction sought with a large enough effect; inconclusive = small, poorly fitted or top-dose-only effect, or another doubt; inactive = no such curve, though single readings can be large; an effect the other way counts as inactive or inconclusive.

Results for COc1ccccc1Nc1cc(C)nc2nc(-c3ccccc3)nn12 ?
FMDV antiviral: inactive; AmpC inh detg: inactive; HCMV inh: -86.2

Results for COc1cc(NC(=O)C2=C(N3CCOCC3)/C(=C\c3ccc(Cl)cc3Cl)CC2)cc(OC)c1OC ?
AmpC no deterg: inactive; FMDV antiviral: 14µM; HCV inh: inconclusive; AmpC inh detg: inactive; HCMV inh: inactive

Results for CCCCCC(=O)Nc1ccc(N2CCN(CC)CC2)c(Cl)c1 ?
AmpC no deterg: inactive; FMDV antiviral: inconclusive; HCV inh: 22.4µM; AmpC inh detg: inactive; HCMV inh: inactive

Results for O=C(NCCOc1ccc(Cl)cc1)c1cccc(S(=O)(=O)N2CCCC2)c1 ?
AmpC no deterg: inactive; FMDV antiviral: inconclusive; HCV inh: 16µM; AmpC inh detg: inactive; HCMV inh: -68

What do the screens show for `COc1cccc(C(=O)CC(=O)C(=O)Nc2ccc(C)cc2Cl)c1`?
AmpC no deterg: inactive; FMDV antiviral: inactive; HCV inh: inactive; AmpC inh detg: inactive; HCMV inh: inactive

What do the screens show for `COc1ccc(NC(=O)c2cccc(S(=O)(=O)N3CCCCC3)c2)c(OC)c1`?
AmpC no deterg: inactive; FMDV antiviral: inactive; HCV inh: inactive; AmpC inh detg: inactive; HCMV inh: -69

How did O=C(CCC(=O)Nc1ccccc1Cl)NNC(=O)COc1ccc([N+](=O)[O-])cc1 do in these assays?
AmpC no deterg: inactive; FMDV antiviral: inactive; HCV inh: inactive; AmpC inh detg: inactive; HCMV inh: inactive

What do the screens show for `Cc1ccc(NC(=O)CSc2nc3[nH]ncc3c(=O)[nH]2)cc1Cl`?
AmpC no deterg: inactive; FMDV antiviral: inactive; HCV inh: inactive; AmpC inh detg: inactive; HCMV inh: inactive

Results for Cn1ncc2c(Nc3ccccc3Cl)nc(Nc3ccccc3Cl)nc21 ?
AmpC no deterg: inactive; FMDV antiviral: inactive; HCV inh: 6.3µM; AmpC inh detg: inactive; HCMV inh: inactive

Results for COc1ccc(C(=O)NCc2nnc(SCC(=O)N3CCC(C)CC3)o2)cc1 ?
AmpC no deterg: inactive; FMDV antiviral: inactive; HCV inh: inactive; AmpC inh detg: inactive; HCMV inh: inconclusive

What do the screens show for `CCOc1cc(N2CCOCC2)c(OCC)cc1NC(=O)COc1ccccc1[N+](=O)[O-]`?
AmpC no deterg: inactive; FMDV antiviral: inactive; HCV inh: inconclusive; AmpC inh detg: inactive; HCMV inh: inactive

How did COC(=O)c1cn([C@H]2C[C@@H](C(=O)N3CCCCCC3)N(Cc3ccsc3)C2)nn1 do in these assays?
FMDV antiviral: inactive

How did CC(C)N(CC(N)=O)c1ccc(S(=O)(=O)N2CCCC2)cn1 do in these assays?
AmpC no deterg: inactive; FMDV antiviral: inactive; HCV inh: inactive; AmpC inh detg: inactive; HCMV inh: inactive

Results for CCC(C)NC(=O)CCC(=O)OC1O[C@H]2OC3(C)CC[C@H]4[C@H](C)CCC(C1C)C24OO3 (stereo partly specified) ?
AmpC no deterg: inactive; FMDV antiviral: inactive; HCV inh: inconclusive; AmpC inh detg: inactive; HCMV inh: -75.5

Results for CC1CCCC(NC(=O)CCNC(=O)c2ccc([N+](=O)[O-])cc2)C1C (stereo unspecified) ?
AmpC no deterg: inactive; FMDV antiviral: inactive; HCV inh: inactive; AmpC inh detg: inactive; HCMV inh: inactive

How did N=c1ccn(Cc2cccc(F)c2)cc1 do in these assays?
AmpC no deterg: inactive; FMDV antiviral: inconclusive; HCV inh: 3.2µM; AmpC inh detg: inactive; HCMV inh: inconclusive

What do the screens show for `CN(C(=O)CSc1nnc(-c2cccs2)n1C1CC1)C1CCS(=O)(=O)C1` (stereo unspecified)?
AmpC no deterg: inactive; FMDV antiviral: inactive; HCV inh: inactive; AmpC inh detg: inactive; HCMV inh: inactive

How did O=C(COc1ccccc1[N+](=O)[O-])Nc1cccc(Cl)c1N1CCOCC1 do in these assays?
AmpC no deterg: inactive; FMDV antiviral: 39.8µM; HCV inh: inconclusive; AmpC inh detg: inactive; HCMV inh: inactive

What do the screens show for `Oc1ccc(-c2n[nH]c(C(F)(F)F)c2-c2ccccc2)c(O)c1`?
AmpC no deterg: inactive; FMDV antiviral: 20µM; HCV inh: 5.62µM; AmpC inh detg: inactive; HCMV inh: -81.7

How did CCSC(=Nc1ccccc1)N1CCOCC1 do in these assays?
FMDV antiviral: inactive; HCV inh: inactive; HCMV inh: inactive

How did O=C(c1cc2sccc2n1Cc1ccc(F)cc1)N1CCN(c2nc3ccccc3s2)CC1 do in these assays?
AmpC no deterg: inactive; FMDV antiviral: inconclusive; HCV inh: 3.2µM; AmpC inh detg: inactive; HCMV inh: inconclusive

How did Cc1ccc(CCNC(=O)c2ccc(CSc3nc4ccncc4n3Cc3ccc(F)cc3)cc2)cc1 do in these assays?
FMDV antiviral: inconclusive; AmpC inh detg: inactive; HCMV inh: -69.6

How did COc1cccc(-n2c(/C=C/c3ccc(O)c(O)c3)nc3ccccc3c2=O)c1 do in these assays?
AmpC no deterg: 17.8µM; FMDV antiviral: inactive; HCV inh: inactive; AmpC inh detg: inactive; HCMV inh: inactive

How did N#CCc1ccc(NC(=O)c2ccc(CN3CCc4ccccc4C3)cc2)cc1 do in these assays?
AmpC no deterg: inactive; FMDV antiviral: inconclusive; HCV inh: 2µM; AmpC inh detg: inactive; HCMV inh: inactive

How did O=S(=O)(/N=C/c1ccccc1O)c1cccs1 do in these assays?
AmpC no deterg: inactive; HCV inh: inactive; AmpC inh detg: inconclusive; HCMV inh: inactive

Results for Cc1ccc(CSc2nc3ccncc3n2CC(=O)Nc2cc(C)cc(C)c2)cc1 ?
AmpC no deterg: 7.08µM; FMDV antiviral: inactive; HCV inh: inactive[8.37 µM]; AmpC inh detg: inactive; HCMV inh: inactive

What do the screens show for `CN(CC(=O)Nc1ccc(F)c(F)c1F)C(=O)C1COc2ccccc2O1` (stereo unspecified)?
AmpC no deterg: inactive; FMDV antiviral: inactive; HCV inh: inactive; HCMV inh: inconclusive

How did C=CCN(c1ccccc1Cl)S(=O)(=O)c1cccc(C(=O)NCCc2ccc(OC)cc2)c1 do in these assays?
AmpC no deterg: inactive; FMDV antiviral: inactive; HCV inh: inconclusive; AmpC inh detg: inactive; HCMV inh: -65

What do the screens show for `COc1ccc(CNS(=O)(=O)c2ccccc2Br)c(OC)c1`?
HCMV inh: inactive

Results for Cc1ccc(CNCC(=O)Nc2ccc(C)cc2Br)cc1 ?
AmpC no deterg: inactive; FMDV antiviral: inactive; HCV inh: inactive; AmpC inh detg: inactive; HCMV inh: -64.0

What do the screens show for `OCc1cccc[n+]1Cc1ccccc1`?
FMDV antiviral: inactive; HCV inh: inactive; HCMV inh: inactive

Screens (PubChem BioAssay)
